# Data: the supplement of paper PMC9433436
# ± gives the standard deviation of the averaged measurements. Whole data set: some 4,100 sequences, median “relative kcat/Km (krel) vs genomic leader AAAGAU” near 1.7, cut for the highest 2% near 6.5. Shown is part of a subset that was picked to be rich in the highest values.
# Target: T1, E. coli RNase P holoenzyme (M1 P RNA + rnpA protein) (UniProt P0A7Y8)
# T1 sequence: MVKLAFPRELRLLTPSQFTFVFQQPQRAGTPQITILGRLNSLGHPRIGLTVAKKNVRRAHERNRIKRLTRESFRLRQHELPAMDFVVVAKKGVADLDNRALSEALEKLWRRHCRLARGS
# Assay: relative kcat/Km (krel) vs genomic leader AAAGAU (relative (reference leader = 1)); higher = faster RNase P cleavage
# Method: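 HTS-Kin: a pool of ptRNA-Met (21C construct) with all 4096 combinations of 5' leader nucleotides N(-6) to N(-1) was processed in vitro by E. coli RNase P (P RNA + rnpA/C5 protein) under multiple-turnover conditions at 37 C, pH 8, 17.5 mM MgCl2. Residual substrate was Illumina-sequenced at several fractions reacted, and relative kcat/Km (krel) was computed by internal competition kinetics, calibrated to the genomic leader (AAAGAU = 1). The listed hexamer is the varied N(-6)..N(-1) leader (DNA letters), and it sits between a fixed 5' stem-loop flank (GCAUGCACGAAAGUGCGUGCUAUGAA) and the mature tRNA-Met starting GGCUACGUAGCUCAGUUGG. Two technical replicates are averaged.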
# [1] = fraction of substrate reacted: ~26-29% (28.66% repeat 1, 26.4% repeat 2)
# [2] = fraction of substrate reacted: ~9-10% (9.79% repeat 1, 9.1% repeat 2)
# [3] = fraction of substrate reacted: ~13-16% (15.68% repeat 1, 13.17% repeat 2)
Sequence,relative kcat/Km [1],relative kcat/Km [2],relative kcat/Km [3]
GGTAGG,1.74 ± 0.56,–,–
ATCAAG,3.87 ± 0.91,–,1.96 ± 0.14
CGACGT,2.36 ± 1.5,–,2.25 ± 1.1
CGAAGA,3.52 ± 0.96,1.79 ± 0.84,2.39 ± 1
GTATAC,6.65 ± 2.7,3.66 ± 2.2,4.72 ± 0.97
CATCGT,1.54 ± 1.2,–,–
AGAAAG,2.2 ± 0.47,1.38 ± 1.3,1.14 ± 0.7
ACCTAT,6.39 ± 2.5,3.74 ± 1.7,4.66 ± 0.24
CTACTT,2.49 ± 0.63,2.09 ± 0.14,2.2 ± 0.49
TTCGAT,4.44 ± 2,1.69 ± 0.22,2.71 ± 1.2
GCCATC,4.62 ± 1.3,2.88 ± 0.72,3.43 ± 1.3
TACAGA,8.3 ± 3,4.52 ± 2,5.66 ± 0.35
ATCGAT,3.36 ± 1.2,1.99 ± 0.67,3 ± 0.7
GAGCAG,1.27 ± 0.062,–,0.164 ± 0.047
GCCTAC,6.1 ± 2.4,3.67 ± 1.2,4.5 ± 0.39
CTCTTT,7.01 ± 3,3.59 ± 0.8,4.98 ± 1.2
TGCTCC,2.87 ± 0.78,2.19 ± 0.87,2.31 ± 0.43
TTCTCA,8.21 ± 3.6,4.88 ± 2.1,5.74 ± 0.87
GTCTCG,4.3 ± 1.1,2.29 ± 1.9,2.35 ± 0.054
AGTAAG,3.3 ± 0.62,–,1.26 ± 0.66
CGGACA,0.747 ± 0.23,0.696 ± 0.1,0.739 ± 0.49
GCCCGG,0.437 ± 0.31,0.406 ± 0.099,–
GTCATG,3.5 ± 0.91,–,1.48 ± 0.37
CTATAA,4.92 ± 1.3,3.33 ± 1.3,3.72 ± 0.51
ATCATA,5.9 ± 2.2,3.61 ± 1.8,4.31 ± 0.3

Sequence,relative kcat/Km [1],relative kcat/Km [2],relative kcat/Km [3]
TGAGGA,1.42 ± 0.78,0.562 ± 0.032,–
ACGCTA,1.74 ± 0.51,1.05 ± 0.29,0.572 ± 0.17
CGCTGA,3.55 ± 0.89,1.89 ± 0.05,2.02 ± 1
CCCCCT,1.95 ± 0.15,2.27 ± 1.8,1.25 ± 0.29
GACCTC,3.63 ± 0.74,2.41 ± 0.81,2.49 ± 0.041
TGTGAA,3.58 ± 1.9,2.72 ± 0.39,2.92 ± 0.98
ACCAAA,4.37 ± 0.92,2.83 ± 2.3,3.55 ± 0.63
CGTCAG,3.11 ± 0.5,0.776 ± 0.25,1.34 ± 0.28
GTCTAG,5.81 ± 1.6,3.54 ± 2.5,3.25 ± 0.17
TCGTCA,3.63 ± 1.3,2.78 ± 1.8,2.51 ± 0.12
ATCAGT,2.19 ± 2.2,–,1.79 ± 1.8
TTCCAT,10.3 ± 4.6,4.71 ± 0.96,7.43 ± 1.3
CAACCC,1.22 ± 0.096,1.41 ± 0.43,1.26 ± 0.56
TCCTCG,3.64 ± 0.61,2.35 ± 1.9,2.52 ± 0.14
CTAGAC,4.19 ± 2.1,1.95 ± 0.33,3.27 ± 0.96
GGATAA,2.82 ± 1.2,1.77 ± 0.4,2.37 ± 0.4
TTCAGT,3.37 ± 2.9,–,2.35 ± 1.7
CTTCAT,6.67 ± 2.6,4.07 ± 1.5,4.78 ± 0.63
AACACT,3.76 ± 0.87,1.88 ± 1.1,2.41 ± 0.39
CACTAG,5.04 ± 0.72,2.94 ± 2.4,3.2 ± 0.63
ACGTTC,3.59 ± 1.4,2.18 ± 0.36,2.45 ± 0.76
ACGACA,1.9 ± 0.45,1.74 ± 0.19,1.62 ± 0.86
TGTTAT,6.81 ± 2.8,3.17 ± 1.4,4.69 ± 0.22
GTCTCA,7.71 ± 2.8,3.83 ± 1.2,5.79 ± 0.43
GTTCAC,6.76 ± 2.6,3.88 ± 0.89,4.82 ± 0.92

Sequence,relative kcat/Km [1],relative kcat/Km [2],relative kcat/Km [3]
GTTTAT,8 ± 3.7,3.69 ± 0.5,5.18 ± 1.8
TCGTAC,7.91 ± 3.5,4.21 ± 1.1,5.11 ± 1.9
GGGCAA,1.5 ± 0.79,–,1 ± 0.65
TCACAC,5.86 ± 2,3.8 ± 1.1,4.7 ± 1.1
CTCCGA,8.07 ± 3.3,4.78 ± 2,5.35 ± 1.6
CTATGT,–,0.766 ± 0.47,1.38 ± 0.98
ACCCAA,4.83 ± 1.9,2.3 ± 0.84,2.69 ± 0.25
CTGACC,1.2 ± 0.63,–,0.599 ± 0.52
CACAAC,6.36 ± 2.1,3.95 ± 1.3,4.05 ± 0.63
AAGGGT,0.872 ± 0.84,–,–
ATCCCC,4.59 ± 2.2,2.42 ± 0.41,3.13 ± 0.35
ATCGCC,7.69 ± 3,4.35 ± 0.56,5.34 ± 2
TTGTCG,1.07 ± 0.3,–,–
ATCGGA,1.28 ± 1.1,0.168 ± 0.15,0.728 ± 0.66
ATGAAG,1.85 ± 0.42,0.588 ± 0.19,0.919 ± 0.16
TAATCT,4.22 ± 1.6,1.87 ± 1.1,3.08 ± 0.23
TGATAC,5.76 ± 2.1,2.83 ± 0.46,3.97 ± 0.42
TGATGT,1.37 ± 0.91,–,1.13 ± 1.1
ACCGAA,6.81 ± 3,3.81 ± 1.6,4.31 ± 1
GGGGCG,0.656 ± 0.0035,0.268 ± 0.026,–
TCCAAT,6.63 ± 2.2,3.48 ± 2.1,4.14 ± 0.76
TTTCTC,2.91 ± 0.93,2.12 ± 0.99,2.29 ± 0.41
GACAGC,5.59 ± 1.6,3.44 ± 1,4.06 ± 0.54
TCAAAA,2.89 ± 1.2,2.12 ± 1.1,1.64 ± 0.34
CCACCC,2.49 ± 0.73,2 ± 0.12,1.27 ± 0.51

Sequence,relative kcat/Km [1],relative kcat/Km [2],relative kcat/Km [3]
TTAGAT,2.8 ± 1.2,1.88 ± 0.57,2.14 ± 0.17
CAGAGT,0.537 ± 0.3,–,–
AGCTAC,4.78 ± 1.9,1.27 ± 0.29,3.3102 ± 0.0027
CTCAGT,2.13 ± 1.4,1.02 ± 0.51,1.91 ± 1.4
ATCGCG,3.07 ± 0.91,2.62 ± 1.1,1.7 ± 0.89
TTTCAT,7.53 ± 3.4,4.15 ± 1.4,5.11 ± 0.89
ATCAGA,7.03 ± 1.9,3.76 ± 2,4.59 ± 0.2
TATAAT,5.41 ± 2.8,3.05 ± 0.91,3.72 ± 0.38
TGTCGC,5.09 ± 2.2,1.87 ± 0.089,2.92 ± 1.1
CACGCA,4.91 ± 1.6,2.14 ± 0.48,3.31 ± 1.5
ACCTAA,6.74 ± 2.3,2.83 ± 0.76,4.49 ± 0.31
ATAAGA,3.63 ± 1.3,1.69 ± 0.23,2.23 ± 0.39
GTACAG,1.99 ± 0.4,–,–
AATGTT,1.29 ± 0.62,0.792 ± 0.16,0.821 ± 0.55
ATCCTT,5.37 ± 2.3,3.24 ± 1.5,4.36 ± 0.24
TCCGGA,1.83 ± 1.3,1.02 ± 0.16,1.33 ± 0.95
CCCGAT,3.21 ± 0.9,2.59 ± 0.49,2.76 ± 1.2
CCGTAC,5.69 ± 2.3,3.58 ± 1,4.22 ± 0.54
TTATCT,5.02 ± 2.2,2.77 ± 0.45,3.58 ± 0.95
TATTGA,6.93 ± 3.1,3.87 ± 0.33,4.42 ± 1.1
ATCTTG,2.716 ± 0.019,–,1.15 ± 0.053
TACTCC,6.63 ± 2.8,3.23 ± 0.81,5.06 ± 1
AACAGA,5.65 ± 2.1,3.71 ± 2.3,4.083 ± 0.036
GGCAAT,3.04 ± 1.2,1.76 ± 0.086,1.558 ± 0.015
CTCTGC,7.34 ± 3,3.95 ± 0.21,5.74 ± 1.6
